# Sm TGR inh – S. mansoni TGR enzyme inhibition; actives 3% (n = 360,000); purified TGR, DTNB reduction, TNB absorbance 405 nm; Q962Y6; Potency, µM (series often up to 114 µM), inactives show at the top dose activity change, negative = inhibition, hits mostly inhibitors; note: nearly all actives have a fitted effect of over 60% in size
#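 First, TGR (20 nM dispensed) and NADPH were mixed with compound. Second, a 15 min room-temperature incubation followed. Third, further NADPH and then DTNB were added to start the reaction. Finally, TNB absorbance was monitored kinetically.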
# Giardia FBPA inh – blocks Giardia fructose-bisphosphate aldolase activity | A8B2U2 | purified Giardia FBPA | Potency, µM (titrated, usually from 59.6 µM), for the others: top-dose activity, negative = inhibition, actives largely listed as inhibitors | actives 0.71% (n = 290,000); note: nearly all actives have a fitted effect of over 55% in size
#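 40 nM FBPA preincubated 10 min at RT with compound (up to 57.5 uM final), then substrate plus GAPDH/TPI/NAD/arsenate coupling and diaphorase/resazurin added. Fluorescence read after 20 min at RT, 525/598 nm.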
# AmpC inh detg – inhibitors of E. coli AmpC beta-lactamase with detergent; P00811; AmpC hydrolysis of nitrocefin, absorbance 480 nm, 0.01% Triton; Potency, µM (top dose mostly 114 µM), inactives show top-dose activity change, negative = inhibition, usual class: inhibitors; actives 0.041% (n = 370,000); AID 485294;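 note: 0% = no-compound wells and -100% = no-enzyme wells; nearly all actives have a fitted effect of over 25% in size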
# Target sequence (P00811 whole entry, looked up): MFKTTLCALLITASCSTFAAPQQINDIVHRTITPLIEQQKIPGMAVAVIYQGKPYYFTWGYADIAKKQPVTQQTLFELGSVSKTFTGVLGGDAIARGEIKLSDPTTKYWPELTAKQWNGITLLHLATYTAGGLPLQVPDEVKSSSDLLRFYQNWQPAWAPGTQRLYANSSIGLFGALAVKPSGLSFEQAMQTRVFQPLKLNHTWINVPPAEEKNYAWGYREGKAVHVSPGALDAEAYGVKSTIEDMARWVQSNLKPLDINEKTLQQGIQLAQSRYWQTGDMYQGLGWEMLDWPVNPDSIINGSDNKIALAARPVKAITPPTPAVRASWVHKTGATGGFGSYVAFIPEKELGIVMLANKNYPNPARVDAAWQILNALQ
#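 AmpC (5.3 nM in the dispensed reagent) in 20 mM phosphate pH 7.0 with 0.01% (detergent screen) or 0.0001% Triton X-100 was preincubated with compounds for 15 min at room temperature. Nitrocefin was then added from an 800 uM solution, and hydrolysis was followed at 480 nm.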
# AmpC no deterg – inhibitors of E. coli AmpC beta-lactamase without detergent. actives 0.52% (n = 330,000). AmpC nitrocefin hydrolysis, absorbance 480 nm, 0.0001% Triton. AID 485341. Potency, µM (series often up to 57.1 µM), for the others: top-dose activity change, negative = inhibition, usual class: inhibitors;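 note: plate controls were no compound for no effect and no enzyme for full effect; nearly all actives have a fitted effect of over 20% in size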
#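 AmpC (5.3 nM in the dispensed reagent) in 20 mM phosphate pH 7.0 with 0.01% (detergent screen) or 0.0001% Triton X-100 was preincubated with compounds for 15 min at room temperature. Nitrocefin was then added from an 800 uM solution, and hydrolysis was followed at 480 nm.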
# The depositor's hits bear a star; ? = inconclusive; . = not tested or not shown. A selection: hits, their analogues and other compounds. The true share with any hit is near 3.6%. Calls come from the whole dose curve; as a rule, active = well fitted curve in the direction sought with a large enough effect; inconclusive = small, poorly fitted or top-dose-only effect, or another doubt; inactive = no such curve, though single readings can be large; an effect the other way counts as inactive or inconclusive. Unless noted, % is set by controls: 0 for no effect and ±100 for the full control effect; potency is the fitted concentration of half-maximal effect.
SMILES,Sm TGR inh,Giardia FBPA inh,AmpC inh detg,AmpC no deterg
Cc1cc(NC(=O)CCl)on1,16µM*,-19%,3%,-18%
Cn1ccc(NC(=O)CCl)n1,14µM*,-6%,9%,-5%
CCc1ccccc1NC(=O)c1cc(S(=O)(=O)N2CCc3ccccc32)ccc1F,9%,.,7%,.
COc1cc(CN2CCCC(CO)(Cc3cccc(Cl)c3)C2)cc(OC)c1O (configuration not stated),28µM*,-27%,-8%,26%
CCOC(=O)c1[nH]c2ccccc2c1NC(=S)Nc1cccc(C)c1,-23%,-2%,?,-58%
CC1CCN(Cc2nc(Cl)c3c4c(sc3n2)CCC4)CC1,16µM*,2%,0%,-30%
CCOC(=O)C1CCN(C(=O)C2COc3ccccc3C2)CC1 (configuration not stated),-5%,.,0%,.
O=C(CSc1c[nH]c2ccccc12)N1CCCc2ccccc21,9%,-12%,?,18µM*
COc1ccc(/C=C2\C(=O)ON=C2c2cccc([N+](=O)[O-])c2)cc1,11µM*,-9%,3%,-49%
O=C(/C(Br)=C/Nc1cc(Cl)ccc1Cl)C(F)(F)F,22µM*,-10%,-10%,-24%
CC1CCC2C(C)(C)C3CC12CC[C@]3(C)O (some centres not stated),.,1%,.,.
Cc1ccc(C(c2ccc(C)o2)c2cccc([N+](=O)[O-])c2O)o1,?,1%,-5%,-30%
CC(C#Cc1c([C@@H](C)Oc2ccccc2)nnn1Cc1ccccc1)Oc1ccccc1 (some centres not stated),7.9µM*,-5%,-8%,-22%
CCc1nc2ccc(C(=O)N3CCN(c4ccccc4)CC3)cc2nc1CC,8%,.,1%,127%
CCOC(=O)c1ccc2c(c1)C1C=CCC1C(C(=O)OCC)N2 (configuration not stated),32µM*,-14%,?,-8%
O=C(Nc1cc(Sc2nc3ccccc3s2)cc([N+](=O)[O-])c1)c1ccccc1F,-27%,-5%,-1%,?
Cc1ccc(S(=O)(=O)N(C)C)cc1NC(=S)N(CCC#N)Cc1cccnc1,-8%,0%,-2%,-4%
COc1ccc(C(=O)N/N=C(\C)c2ccc3c(c2)C2C=CCC2C(c2ccccc2)N3)cc1 (configuration not stated),10µM*,?,-9%,-4%
COc1ccc2c(/C=N/NS(=O)(=O)c3ccc(C)cc3)c[nH]c2c1,14µM*,7%,-6%,-52%
N#Cc1c2c(c(N3CCN(c4ccccn4)CC3)n3c1nc1ccccc13)CCC2,40µM*,1%,?,-12%
CS(=O)(=O)N1N=C(c2cccs2)CC1c1ccccc1O (configuration not stated),19%,-1%,1%,-22%
CCOc1ccc(CCNC(=O)CS(=O)Cc2nc(-c3ccc(C)cc3)oc2C)cc1OCC (configuration not stated),-24%,.,-4%,171%
C/C(CS(=O)(=O)c1ccccc1)=N\O,.,0%,2%,-2%
CC(C)c1ccc(N=c2c([N+](=O)[O-])nn(-c3ccc4c(c3)OCCO4)n2O)cc1,13µM*,-14%,?,?
COC(=O)c1sc(NC(=S)NC(=O)c2ccccc2)nc1C,-23%,-18%,-2%,-19%
SMILES,Sm TGR inh,Giardia FBPA inh,AmpC inh detg,AmpC no deterg
Cc1ccc(N2C(=O)CSC2c2ccc3c(c2)OCO3)cc1 (configuration not stated),0%,4%,0%,-30%
COc1cccc(-c2nc(S(=O)(=O)c3ccc(C)cc3)c(N3CCCCC3)o2)c1,0%,.,8%,.
COc1ccc(CNC(=O)COC(=O)c2ccc(S(=O)(=O)N3CCCCC3)cc2)cc1,.,.,.,-18%
COc1ccc(S(=O)(=O)N2CC(=O)Nc3ccccc32)cc1F,11µM*,-1%,6%,-10%
Cc1cccn2c(=O)cc(COc3cccc(NC(=O)COc4ccccc4)c3)nc12,1%,.,19%,.
Cc1ccc(NC(=O)NC2CCCCC2)cc1Cl,-3%,0%,-12%,-5%
CCCCCCCNC(=O)C1(CC2CC(c3ccc(Cl)cc3)=NO2)CCNCC1 (configuration not stated),40µM*,5%,-1%,151%
CCOc1cccc(N2C(=O)CC(N(CCc3ccc(OC)c(OC)c3)C(=O)CC)C2=O)c1 (configuration not stated),-23%,-1%,1%,62%
COc1ccc2[nH]c3c(c2c1)CCN1C(=O)C(CC(=O)NCC24CC5CC(CC(C5)C2)C4)C[C@H](C(=O)N(C(C)C)C(C)C)[C@@]31C (some centres not stated),.,.,.,113%
CCOc1ccccc1-c1nnc2n1N=C(c1c(OC)cccc1OC)CS2,.,8%,.,.
C=CCc1ccccc1OCC(O)CNC (configuration not stated),25µM*,4%,?,-7%
CC1(C)OC(C)(C)/C(=C/Nc2ccc(O)cc2)C1=O,-28%,2.8µM*,?,-20%
O=C1CCC([N+](=O)[O-])C(c2ccccc2F)N1 (configuration not stated),-15%,-5%,0%,-5%
COc1ccc2c(c1)CCc1cn3nc(C)cc3nc1-2,-13%,18µM*,-3%,-2%
O=C(NCc1ccco1)c1ccc2nc3sc4c(c3c(=O)n2c1)CCCC4,11µM*,-20%,2%,47%
CCNc1ccc(Br)cc(C(=O)/C=C/c2ccc3c(c2)OCO3)c1=O,?,?,?,-52%
C/C=C/C=C\C(=O)Nc1cccc(C2=NOC3(C2)C[C@@H](C(N)=O)N(C(=O)c2cc([N+](=O)[O-])cc([N+](=O)[O-])c2C)C3)c1 (some centres not stated),2.8µM*,-20%,2%,87%
COc1ccc(-c2csc(NC3OC(=O)c4c3ccc(OC)c4OC)n2)cc1OC (configuration not stated),0%,-6%,2%,-14%
Cc1cc(C)c(S(=O)(=O)NCc2cccnc2)cc1C,0%,3%,-9%,-9%
COC(=O)c1ccccc1NC(=O)C1CCCC1,-4%,7%,-6%,-3%
CSc1nc(N(C)CCO)c2sc3nc(-c4ccco4)c4c(c3c2n1)CCC4,1.4µM*,-3%,-9%,69%
COc1ccc(N2C(=O)C3C4C=CC(CC4)C3C2=O)c([N+](=O)[O-])c1 (configuration not stated),3%,8%,-2%,-6%
Cc1ccc(CNc2ccc3c(c2)OCO3)cc1,45µM*,?,-5%,.
COc1cccc(-c2cc(C(=O)NCC3CCCO3)c3cc(C)cc(C)c3n2)c1 (configuration not stated),17%,4%,-2%,130%
COc1ccccc1C(=O)N(Cc1ccc(Cl)cc1)C1CCS(=O)(=O)C1 (configuration not stated),-6%,.,6%,28%
COc1cccc(N2CCN(c3ncc4c(n3)CCN(Cc3ccc(Br)cc3)C4)CC2)c1,3%,.,10%,.
